High-throughput results deposited in PubChem by Buhrlage Lab, Dana-Farber Cancer Institute and Novartis Institutes for BioMedical Research (Cambridge, Mass).
Hits are enriched below; roughly 11% of the tested compounds scored in any of these assays.
USP17 inh: blocks human USP17 ubiquitin-rhodamine cleavage; A8MUK1; purified USP17, Ub-rhodamine cleavage fluorescence, 3 h; inhibition, % at 50 µM; hit rate 6.5% among 47,000; AID 1645855
Target sequence (A8MUK1 whole entry, looked up): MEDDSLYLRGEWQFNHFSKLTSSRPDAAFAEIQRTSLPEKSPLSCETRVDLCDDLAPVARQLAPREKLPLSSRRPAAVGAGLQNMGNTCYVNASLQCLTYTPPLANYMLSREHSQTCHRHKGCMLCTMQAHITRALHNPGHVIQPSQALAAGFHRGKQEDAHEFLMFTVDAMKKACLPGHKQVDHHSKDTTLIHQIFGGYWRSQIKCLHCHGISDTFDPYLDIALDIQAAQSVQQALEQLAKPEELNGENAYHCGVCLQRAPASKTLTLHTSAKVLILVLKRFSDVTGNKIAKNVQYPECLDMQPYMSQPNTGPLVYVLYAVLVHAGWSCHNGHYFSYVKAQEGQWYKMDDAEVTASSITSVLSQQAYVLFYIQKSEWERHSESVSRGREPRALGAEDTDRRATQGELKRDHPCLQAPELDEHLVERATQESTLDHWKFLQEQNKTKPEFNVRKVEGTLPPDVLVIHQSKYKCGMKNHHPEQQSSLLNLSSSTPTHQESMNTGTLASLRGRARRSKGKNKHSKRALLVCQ
USP28 inh: inhibitors of human USP28 deubiquitinase; hit rate 3% among 47,000; AID 1645857; inhibition, % at 25 µM; purified USP28, Ub-rhodamine cleavage fluorescence, 30 min
USP30 inh: blocks human USP30 ubiquitin-rhodamine cleavage; Q70CQ3; inhibition, % at 25 µM; purified USP30, Ub-rhodamine cleavage fluorescence; hit rate 5.3% among 47,000; AID 1645860
OTUD3 block: human OTUD3 deubiquitinase inhibition; hit rate 0.7% among 47,000; Q5T2D3; purified OTUD3, Ub-rhodamine fluorescence, 2 h; inhibition, % at 25 µM
An asterisk follows results filed as active; x = no result given. Rule as the data show it: active = inhibition above about 30%; inactive = the rest.

SMILES	USP17 inh	USP28 inh	USP30 inh	OTUD3 block
CCc1nc(N2CCCC2=O)sc1C(=O)Nc1ccc(F)cc1C	-3	6	-2	6
COc1ccc(-c2csc(C)n2)cc1S(=O)(=O)N1CCCCC1C (centres undefined)	-10	-9	-11	-4
COc1ccc2nc(N(Cc3ccncc3)C(=O)c3ccc(C)cc3)sc2c1	-37	-18	-67	1
Cc1cc(=O)oc2cc(NC(=O)c3ccccc3C(=O)O)ccc12	9	x	x	1
Cc1noc(C)c1CC(=O)Nc1cccn2nc(C3CCC3)nc12	-14	-5	-52	-5
Cc1cc(C)n(-c2ccnc(N3CCC(C(=O)N4CCN(c5ccccn5)CC4)CC3)n2)n1	-4	30*	5	4
Cc1ccc(-c2nc(C)sc2CC(=O)Nc2ccc(F)c(F)c2)cc1	-20	-8	-109	-21
CCOC(=O)N1CCC(NC(=O)C2CCCN(c3nc4ccccc4o3)C2)CC1 (centres undefined)	10	1	12	9
COC(=O)c1cccc(Nc2c(-c3ccc(OC)cc3)nc3cnccn23)c1	-53	-42	-122	-36
O=C(NCc1ccc(N2CCOCC2)nc1)c1ccc(F)c(F)c1	-6	-2	6	-3
Cc1ccc(NC(=O)CCc2ccc3nc[nH]c3c2)cc1F	-6	35*	-11	-6
O=C1CCSc2ccc(S(=O)(=O)CCC(=O)N3CCc4ccccc4C3)cc2N1	39*	17	13	10
Cn1c(=O)c2c(nc(CN3CCN(c4ccccc4F)CC3)n2Cc2ccccc2Cl)n(C)c1=O	9	15	31*	14
O=C(CN1C(=O)C2CCCC2=Nc2ccccc21)Nc1cc(F)ccc1F (centres undefined)	60*	9	6	10
COc1ccc(NS(=O)(=O)c2cc(NC(=O)CC(=O)c3ccc([N+](=O)[O-])cc3)ccc2Cl)cc1	49*	0	19	-4
Cc1ccccc1C(CC(=O)Nc1ccc2c(c1)OCCO2)n1cccc1 (centres undefined)	3	30	1	-6
Cc1ccccc1Nc1cc(C(=O)NC(C)CCc2ccccc2)c2ccccc2n1 (centres undefined)	7	22	10	7
O=C1c2c(O)cc(O)cc2OC(c2ccc(O)c(O)c2)C1O (centres undefined)	65*	56*	60*	62*
Cc1cc(C)c(NC(=O)COC(=O)C2CCCN2S(=O)(=O)c2ccc(Cl)cc2)c(C)c1 (centres undefined)	12	23	9	13
O=C(Cn1nnc2ccccc21)Nc1nc2ccccc2s1	14	x	x	8
COc1cc(O)c2c(O)c3c(cc2c1)CC(C)OC3=O (centres undefined)	75*	64*	-56	53*
CC(OC(=O)c1ccccc1Sc1ccccc1C#N)C(=O)Nc1cccc([N+](=O)[O-])c1 (centres undefined)	26	27	36*	13
CC(C)C[C@@H]1NC(=O)[C@H](Cc2ccccc2)N(C)C(=O)[C@H](C)NC(=O)c2ccccc2NC(=O)[C@H](Cc2ccc(O)cc2)N(C)C1=O	41*	15	19	9
O=C(Cn1cnc2cc([N+](=O)[O-])ccc2c1=O)c1c[nH]c2ccccc12	20	13	-72	-11
Cc1cc(N2CCN(c3ncccn3)CC2)nc2ccc(NC(=O)c3ccncc3)cc12	71*	-2	-3	-3
SMILES	USP17 inh	USP28 inh	USP30 inh	OTUD3 block
Cc1cc(=O)sc2c1c(C)nn2-c1ccccc1	31*	30*	14	19
CCCCOc1cccc(C(=O)Nc2nc3ccc(S(C)(=O)=O)cc3s2)c1	26	12	36*	18
CCOC(=O)CNC(=O)CSc1nnc(Cc2cccn2C)n1CCc1ccccc1	-22	-8	-54	-14
Cc1ccc(C(=O)N2CCC(c3cc(-c4ncc[nH]4)nc(C)n3)CC2)cn1	-4	-13	-17	-8
CCN(CC)c1nc(F)c2c(c1F)S(=O)(=O)CCN2CC1CCCO1 (centres undefined)	-21	-5	-7	-4
O=C(Cn1cnc2ccccc2c1=O)c1c[nH]c2ccccc12	47*	32*	44*	0
Cc1ccc2nc(CNc3cccc(Cl)c3)cc(=O)n2c1	30*	0	-106	-8
CCc1cccc2c(C(=O)COc3ccc(C#N)cc3)c[nH]c12	43*	71*	91*	32*
O=C(CN1C(=O)c2ccccc2Sc2ccc(C(=O)N3CCCC3)cc21)NCc1ccco1	0	-26	-134	-7
Cc1c(Cl)cccc1S(=O)(=O)N1CCC2(CC1)CC2c1nc(-c2cccnc2)no1 (centres undefined)	15	7	35*	7
Cc1ccc(-c2cc(C(=O)Nc3ccc4c(c3)OCCO4)c3ccccc3n2)o1	39*	7	-41	8
Cc1ccc(C(=O)CSc2nnc(CC(=O)Nc3ccccc3F)n2C)cc1	-10	2	0	-2
COc1ccc(S(=O)(=O)N2CCCCC2)cc1NC(=O)c1ccc(OCC2CCCO2)cc1 (centres undefined)	20	11	47*	5
COc1ccc(Cn2c(SCC(=O)Nc3cc(C)[nH]n3)nc3nccnc3c2=O)cc1	48*	17	49*	7
O=S(=O)(c1ccccc1)N1CCN(c2cnn3c(C4CC4)nnc3c2)CC1	3	-3	-7	-7
c1ccc(C2CCN(c3ncnc4c3nc3n4CCCCC3)C2)cc1 (centres undefined)	-9	-3	-11	-5
CC(=O)Nc1ccc(NC(=O)c2ccc(N3C(=O)N4CCc5c([nH]c6ccccc56)[C@@]4(C)C3=O)cc2)cc1	0	31*	-59	-20
COc1cc(C)cc2c1C(=O)c1c(cc(O)c(Cl)c1O)C2=O	74*	80*	7	76*
CC(=O)c1ccc(NC(=O)C[n+]2cc(-c3ccc(Cl)cc3)n3c2CCC3)cc1	67*	23	19	21
CC1=C\[C@@H](O)CC(=O)Cc2nc(co2)C(=O)N2CCC=C2C(=O)O[C@H](C(C)C)[C@H](C)/C=C/C(=O)NC/C=C\1	-1	-24	-152	-29
COC(=O)C1(Cc2ccc(O)cc2)OC(=O)C(O)=C1c1ccc(O)cc1 (centres undefined)	85*	78*	70*	78*
O=C(Nc1ccccc1F)NC1CCCc2ccccc21 (centres undefined)	3	1	40*	0
O=C(c1ccc(F)cc1)N1CCc2cc(-c3csc(Nc4ccccc4)n3)ccc21	-23	-8	-135	-15
CC(=O)C1=C(O)[C@]2(O)C(=O)c3c(c(C)c4ccc(C)c(O)c4c3O)C[C@H]2[C@@H](N)C1=O	60*	61*	-37	67*
O=C(Nc1ccccc1)c1ccc(-c2nc(-c3ccc(Cl)cc3)cs2)cc1	-1	-4	-9	-3
SMILES	USP17 inh	USP28 inh	USP30 inh	OTUD3 block
CN1CCCc2cc(C(CNC(=O)COc3ccccc3)N3CCOCC3)ccc21 (centres undefined)	-39	-31	-108	-25
O=C(Nc1ccc(-n2ccc(C(F)(F)F)n2)cc1)Nc1ccc2c(c1)CCO2	12	41*	32*	16
Cc1cc(Br)ccc1NC(=O)c1nc(-c2ccncc2)no1	8	8	16	9
Cc1cccc2sc(NC(=O)c3nnn(-c4ccc(F)cc4)n3)nc12	56*	15	19	3
CCOc1ccc(NC(=O)c2cc(-c3ccccc3)c(N3CCOCC3)s2)cc1	53*	5	13	19
CCN1C(=O)C[C@@H](C(=O)NCc2ccncc2)[C@@H]1c1ccccc1OC	5	6	15	6
CN1C[C@H]2CCN(C(=O)c3ccc(Cl)cc3)CC[C@H]2S1(=O)=O	0	-5	-1	-3
CCn1c(CCc2ccc(NC(=O)c3ccccn3)cc2)nc2ccccc21	-1	x	x	3
Fc1ccccc1-c1cncc(C2CN(CC3CC3)CCO2)n1 (centres undefined)	-17	-16	-34	-6
O=C(CCSc1ccc(Cl)cc1)c1cccs1	84*	24	9	20
